Measurements taken from PubChem BioAssay.
Activity calls are given as the source filed them. Unless noted, the rule behind the calls is not given here.

Experiments:
[1] = system: Wnt5a (protein binding on small-molecule microarray); experiment: Wnt5a binders on small-molecule microarray, primary screen, biophysical, 635/667 nm fluorescence (AID 1142); conditions: 635 nm fluorescence, higher = more signal;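 note: fluorescence read at 667 nm with signal to noise per printed feature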
[2] = cell viability in Huh7 cells, primary screen, cytotoxicity control for HCV replication inhibitor project, CellTiter-Glo luminescence, basal, 48 h (AID 1143); conditions: Huh7 HCV replicon, higher = more signal, called active from +8 up or from −8 down;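 note: Huh7 hepatoma cells carrying a hepatitis C replication reporter with no stimulus; test concentration not given here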
[3] = P. aeruginosa biofilm formation inhibitors, primary screen, PAO1 strain, BacTiter-Glo luminescence, LB-PBS (AID 1144); conditions: 12 h, higher = more signal
[4] = CREB reporter modulators without forskolin, primary screen, cell-based, PC12, CRE-LacZ reporter, unstimulated (AID 1145); conditions: no forskolin, luminescence, 4.5 h, higher = more signal, called active from +8 up or from −8 down
[5] = CREB reporter modulators under forskolin, primary screen, cell-based, PC12, CRE-LacZ reporter, forskolin-stimulated (AID 1146); conditions: luminescence, 4.5 h, higher = more signal, called active from +8 up or from −8 down;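 note: PC12 cells with 6xCRE LacZ reporter stimulated by forskolin 10 µM; beta-galactosidase reporter signal reflecting CREB driven transcription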
[6] = target: Streptavidin (Streptomyces avidinii) (UniProt P22629); experiment: streptavidin binders on small-molecule microarray, primary screen, artefact control for SMM compound annotation, biophysical, 635/667 nm fluorescence (AID 1147); conditions: streptavidin binding, higher = more signal;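 note: signal reflects streptavidin binding to arrayed compounds as a control protein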
[7] = small-molecule binders of probe aInhba, primary screen, biochemical, small-molecule microarray, 635/667 nm fluorescence (AID 1148); conditions: higher = more signal;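 note: score merges 667nm spot fluorescence with signal-to-noise for antibody binding to printed compounds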
[8] = target: Torsin-1A (Homo sapiens) (UniProt O14656); experiment: torsin A binders from cell lysate, primary screen, small-molecule microarray, wild-type, 635/667 nm (AID 1149); conditions: COS7 hTOR1A-WT lysate, 635 nm fluorescence, higher = more signal
[9] = target: Torsin-1A (Homo sapiens) (UniProt O14656); experiment: small-molecule binders of mutant TOR1A in lysate, primary screen, cell lysate, small-molecule microarray, COS7 lysate, 635/667 nm fluorescence (AID 1150); conditions: COS7 hTOR1A mutant lysate, 635 nm fluorescence, higher = more signal;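 note: score pools 667 nm emission and signal to noise measuring lysate protein binding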
[10] = system: Sonic hedgehog protein (Shh); experiment: small-molecule binders of Shh protein, primary screen, biochemical, small-molecule microarray, 635/667 nm fluorescence (AID 1151); conditions: small-molecule microarray binding, 635 nm fluorescence; higher = more signal;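 note: Shh protein binding to compounds spotted on small-molecule microarray slides; score combines spot fluorescence intensity with signal-to-noise across triplicate slides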
[11] = E. coli DRC41 culture turbidity changes, primary screen, E. coli filamentation inducer project, strain DRC41, OD650, 48 h (AID 1152);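 note: E. coli MC1000 strain DRC41 lacking acrAB efflux pump and sulA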; conditions: E. coli DRC41 (acrAB sulA), higher = more signal, called active from +8 up or from −8 down
[12] = small-molecule binders of probe aLefty1, primary screen, biochemical, small-molecule microarray, 635/667 nm fluorescence (AID 1153); conditions: higher = more signal;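 note: score merges spot fluorescence with signal-to-noise ratio from the scanned slide images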
[13] = PSAC antagonists in infected red cells, primary screen, cell-based, P. falciparum Indochina, OD700, 1 h (AID 1154); conditions: P. falciparum Indochina infected RBC osmotic lysis, higher = more signal, called active from +8 up or from −8 down
[14] = PSAC antagonists in infected red cells, primary screen, cell-based, P. falciparum Indochina, OD700, 2 h (AID 1155);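 note: lysis reports solute entry through the parasite surface anion channel PSAC; channel blockers reduce lysis of infected cells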; conditions: P. falciparum Indochina infected erythrocytes, osmotic lysis OD700; higher = more signal, called active from +8 up or from −8 down
[15] = osmotic lysis modulators in infected erythrocytes, primary screen, PSAC antagonist project, cell-based, P. falciparum Indochina, OD700, 3 h (AID 1156); conditions: higher = more signal, called active from +8 up or from −8 down
[16] = PSAC antagonists in infected red cells, primary screen, cell-based, P. falciparum Indochina, OD700, 18 h (AID 1157); conditions: P. falciparum Indochina infected erythrocytes, osmotic lysis OD700, 18 h; higher = more signal, called active from +8 up or from −8 down
[17] = modulators of S6 phosphorylation in cells, primary screen, cell-based, A549, cytoblot, luminescence, serum-stimulated (AID 1158); conditions: A549 phospho-S6 cytoblot, 5 h, higher = more signal;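 note: serum-stimulated A549 lung adenocarcinoma cells; signal is phosphorylated S6 detected by cytoblot immunostaining with HRP secondary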
[18] = target: NADPH oxidase 2 (Homo sapiens) (UniProt P04839); experiment: NOX2-dependent H2O2 signal modulators, primary screen, NOX inhibitor project, cell-based, HEK293-NOX2, PMA-stimulated, Amplex Red fluorescence (AID 1159); conditions: 45 min, higher = more signal, called active from +8 up or from −8 down; note: test concentration not given here
[19] = target: NADPH oxidase 4 (Homo sapiens) (UniProt Q9NPH5); experiment: NOX4-dependent H2O2 signal modulators, primary screen, NOX inhibitor project, cell-based, HEK293-NOX4, tetracycline-induced, Amplex Red fluorescence (AID 1160); conditions: 45 min, higher = more signal, called active from +8 up or from −8 down
[20] = target: NADPH oxidase 5 (Homo sapiens) (UniProt Q96PH1); experiment: NOX5-dependent H2O2 signal modulators, primary screen, NOX inhibitor project, cell-based, HEK293-NOX5, Amplex Red fluorescence (AID 1161); conditions: HEK293-NOX5, ionomycin, 45 min, higher = more signal
Sequence of NADPH oxidase 5 (Homo sapiens) (Q96PH1 whole entry, looked up): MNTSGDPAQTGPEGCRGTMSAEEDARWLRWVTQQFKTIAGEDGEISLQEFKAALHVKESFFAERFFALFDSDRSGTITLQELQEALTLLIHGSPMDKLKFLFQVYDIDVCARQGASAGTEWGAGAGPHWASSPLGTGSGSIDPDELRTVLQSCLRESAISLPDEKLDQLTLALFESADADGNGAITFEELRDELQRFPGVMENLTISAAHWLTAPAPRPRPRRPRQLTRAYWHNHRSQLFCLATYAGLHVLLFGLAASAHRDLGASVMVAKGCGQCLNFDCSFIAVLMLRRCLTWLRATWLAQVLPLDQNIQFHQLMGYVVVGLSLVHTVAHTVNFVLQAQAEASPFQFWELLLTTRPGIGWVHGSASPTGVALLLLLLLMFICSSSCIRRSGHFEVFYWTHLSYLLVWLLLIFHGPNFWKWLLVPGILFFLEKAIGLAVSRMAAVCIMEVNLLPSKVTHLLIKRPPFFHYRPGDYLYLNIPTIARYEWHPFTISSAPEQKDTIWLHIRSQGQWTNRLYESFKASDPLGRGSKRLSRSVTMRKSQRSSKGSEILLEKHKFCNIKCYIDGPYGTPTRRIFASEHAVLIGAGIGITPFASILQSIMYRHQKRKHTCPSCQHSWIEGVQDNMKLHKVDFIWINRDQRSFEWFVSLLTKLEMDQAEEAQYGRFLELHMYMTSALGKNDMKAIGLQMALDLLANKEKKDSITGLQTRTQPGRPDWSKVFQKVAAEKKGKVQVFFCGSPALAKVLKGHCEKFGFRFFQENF

Sequence of Streptavidin (Streptomyces avidinii) (P22629 whole entry, looked up): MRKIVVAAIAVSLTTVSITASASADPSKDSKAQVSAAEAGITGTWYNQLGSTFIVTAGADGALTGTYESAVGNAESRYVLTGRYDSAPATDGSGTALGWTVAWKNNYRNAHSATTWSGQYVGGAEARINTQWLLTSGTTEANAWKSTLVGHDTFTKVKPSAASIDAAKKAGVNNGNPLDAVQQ
Sequence of NADPH oxidase 2 (Homo sapiens) (P04839 whole entry, looked up): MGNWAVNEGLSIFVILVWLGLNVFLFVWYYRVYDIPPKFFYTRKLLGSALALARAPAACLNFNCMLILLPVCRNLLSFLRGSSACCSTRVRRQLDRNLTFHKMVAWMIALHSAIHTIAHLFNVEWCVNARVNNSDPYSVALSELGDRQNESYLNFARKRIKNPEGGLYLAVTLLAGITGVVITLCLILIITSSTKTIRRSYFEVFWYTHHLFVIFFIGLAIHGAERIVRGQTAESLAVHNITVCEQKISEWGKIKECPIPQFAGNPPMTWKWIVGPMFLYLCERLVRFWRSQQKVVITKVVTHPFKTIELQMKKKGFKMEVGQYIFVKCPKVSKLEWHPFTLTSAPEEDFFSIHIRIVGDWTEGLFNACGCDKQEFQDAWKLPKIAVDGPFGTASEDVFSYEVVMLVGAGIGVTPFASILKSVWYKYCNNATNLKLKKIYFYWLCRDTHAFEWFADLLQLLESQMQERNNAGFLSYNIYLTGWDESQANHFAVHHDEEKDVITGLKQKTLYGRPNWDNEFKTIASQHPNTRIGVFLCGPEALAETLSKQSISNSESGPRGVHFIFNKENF
Sequence of Torsin-1A (Homo sapiens) (O14656 whole entry, looked up): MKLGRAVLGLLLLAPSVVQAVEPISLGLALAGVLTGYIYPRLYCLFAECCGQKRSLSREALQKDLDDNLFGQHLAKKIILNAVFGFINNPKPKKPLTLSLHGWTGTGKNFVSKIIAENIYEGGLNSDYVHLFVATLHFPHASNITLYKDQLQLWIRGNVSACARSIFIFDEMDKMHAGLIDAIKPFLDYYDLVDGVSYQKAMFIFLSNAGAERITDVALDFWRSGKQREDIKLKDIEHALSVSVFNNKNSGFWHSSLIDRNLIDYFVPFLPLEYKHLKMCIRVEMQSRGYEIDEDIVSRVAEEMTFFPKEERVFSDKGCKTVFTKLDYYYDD
Sequence of NADPH oxidase 4 (Homo sapiens) (Q9NPH5 whole entry, looked up): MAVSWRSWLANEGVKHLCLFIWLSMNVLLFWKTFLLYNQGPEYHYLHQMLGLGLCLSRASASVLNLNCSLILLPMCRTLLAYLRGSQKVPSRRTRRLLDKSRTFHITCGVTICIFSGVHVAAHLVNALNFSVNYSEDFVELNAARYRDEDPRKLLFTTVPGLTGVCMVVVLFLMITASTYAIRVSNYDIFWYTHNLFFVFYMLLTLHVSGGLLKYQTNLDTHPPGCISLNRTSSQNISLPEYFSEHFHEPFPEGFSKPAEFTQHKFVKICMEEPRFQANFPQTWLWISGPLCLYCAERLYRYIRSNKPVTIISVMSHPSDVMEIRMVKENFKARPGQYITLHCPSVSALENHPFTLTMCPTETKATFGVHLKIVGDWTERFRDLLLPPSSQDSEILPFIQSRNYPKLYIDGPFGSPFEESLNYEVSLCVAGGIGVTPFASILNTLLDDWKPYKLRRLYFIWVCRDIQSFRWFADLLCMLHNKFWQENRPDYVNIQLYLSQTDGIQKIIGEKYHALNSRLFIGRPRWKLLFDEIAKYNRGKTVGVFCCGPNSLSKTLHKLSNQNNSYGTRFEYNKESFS

CN(C)C(=O)[C@@]1(CCC(=O)OC(C)(C)C)COC(c2ccc(OCCCO)cc2)=N1
composite z-score [1]: 0.0507 | z-score [2]: -0.196 (inactive) | z-score [3]: -0.478 (inactive) | z-score [4]: -0.277 (inactive) | z-score [5]: 0.855 (inactive) | composite z-score [6]: -0.354 | composite z-score [7]: 0.174 | composite z-score [8]: 0.445 | composite z-score [9]: 1.45 | composite z-score [10]: -0.942 | z-score [11]: 0.752 (inactive) | composite z-score [12]: 0.3 | z-score [13]: 9.27 (active) | z-score [14]: 0.536 (inactive) | z-score [15]: -0.674 (inactive) | z-score [16]: 0.198 (inactive) | z-score [17]: -0.449 | z-score [18]: -0.0773 (inactive) | z-score [19]: 0.829 (inactive) | z-score [20]: 0.655

CN1C(=O)C2C=CC(C(O)COCc3ccccc3)N(Nc3ccccc3)C2C1=O (stereo not given)
composite z-score [1]: 0.122 | z-score [2]: 0.631 (inactive) | z-score [3]: -0.0726 (inactive) | z-score [4]: 1.59 (inactive) | z-score [5]: -0.236 (inactive) | composite z-score [6]: 0.37 | composite z-score [7]: -0.018 | composite z-score [8]: -0.24 | composite z-score [9]: 0.162 | composite z-score [10]: 0.0686 | z-score [11]: -0.75 (inactive) | composite z-score [12]: 0.167 | z-score [13]: 0.625 (inactive) | z-score [14]: 0.167 (inactive) | z-score [15]: -0.225 (inactive) | z-score [16]: 0.63 (inactive) | z-score [17]: -1.01 | z-score [18]: -2.32 (inactive) | z-score [19]: -4.03 (inactive) | z-score [20]: -2.63

COC(=O)[C@@]1(Cc2ccc(OC)cc2)[C@H]2c3cc(C(=O)N(C)C)n(Cc4cc(C)n(C)n4)c3C[C@H]2CN1C(=O)c1ccccc1
composite z-score [1]: 0.982 | z-score [2]: -0.753 (inactive) | z-score [3]: 0.329 (inactive) | z-score [4]: 0.19 (inactive) | z-score [5]: 2.65 (inactive) | composite z-score [6]: 0.462 | composite z-score [7]: 0.229 | composite z-score [8]: 0.638 | composite z-score [9]: 0.67 | composite z-score [10]: -0.797 | z-score [11]: -1.82 (inactive) | composite z-score [12]: 0.396 | z-score [13]: 2.11 (inactive) | z-score [14]: 0.498 (inactive) | z-score [15]: 1.45 (inactive) | z-score [16]: 0.544 (inactive) | z-score [17]: 0.355 | z-score [18]: 0.27 (inactive) | z-score [19]: -1.52 (inactive) | z-score [20]: -3.56

COc1ccc(C(=O)Nc2ccc(CN3C(=O)[C@@]4(O[C@@H](CC(=O)N5Cc6ccccc6C[C@H]5CO)[C@H]([Si](C)(C)c5ccc(OC)cc5)[C@H]4C)c4ccccc43)cc2)cc1
composite z-score [1]: 0.206 | z-score [2]: -3.32 (inactive) | z-score [3]: 0.127 (inactive) | z-score [4]: 0.381 (inactive) | z-score [5]: 0.281 (inactive) | composite z-score [6]: -0.145 | composite z-score [7]: -0.154 | composite z-score [8]: 1.31 | composite z-score [9]: 0.002 | composite z-score [10]: 1.62 | z-score [11]: 0.0225 (inactive) | composite z-score [12]: 0.176 | z-score [13]: 4.72 (inactive) | z-score [14]: 1.4 (inactive) | z-score [15]: 0.655 (inactive) | z-score [16]: 0.868 (inactive) | z-score [17]: 0.0933 | z-score [18]: 0.105 (inactive) | z-score [19]: 0.417 (inactive) | z-score [20]: -0.886
